Consider 13 compounds from the supplement of paper PMC10811239.

For this assay, the system named is LEGO organoid PT (PTEN-/-; TP53-/-). The experiment in a line: bioluminescence (viable cell) signal fold change after vs before treatment, normalised to DMSO (ratio); higher = more tumour cell growth / less inhibition. The settings on record: 10 µM; treatment time 6 days. As to the method: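 Luc2-labelled iPSC-derived glioblastoma-like organoids (LEGOs, genotypes PT = PTEN-/-;TP53-/-, PTCC = plus CDKN2A/B-/-, PTN = plus NF1-/-) were treated with 10 uM drug for 6 days (applied every other day) at 37 C. Bioluminescence imaging was done before treatment and 2 days after the last dose. BLI signals were normalised to the DMSO control on the same day and then to the pre-treatment signal (N=3).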
Consider `Cc1cccc(N(C)C(=S)Oc2ccc3ccccc3c2)c1` [Tolnaftate], for which the bioluminescence is 1.01.

On to `COc1cc2c(Nc3ccc(Br)cc3F)ncnc2cc1OCC1CCN(C)CC1` [Vandetanib], for which the bioluminescence turned out to be 1.32.

As for `CC1COc2c(N3CCN(C)CC3)c(F)cc3c(=O)c(C(=O)O)cn1c23` (stereo not drawn) [Ofloxacin], the bioluminescence amounted to 1.08.

On to `CCc1cc(C(N)=S)ccn1` [Ethinamide], for which the bioluminescence stood at 2.05.

Regarding `CN(C)C(=N)NC(=N)N.Cl` [Metformin hydrochloride], the bioluminescence was found to be 2.55.

For `CCCN(CCC)CCc1cccc2c1CC(=O)N2.Cl` [Ropinirole hydrochloride], the bioluminescence was 1.27.

On to `CCC(C)(C)C(=O)O[C@H]1C[C@@H](C)C=C2C=C[C@H](C)[C@H](CC[C@@H]3C[C@@H](O)CC(=O)O3)[C@H]21` [Simvastatin], for which the bioluminescence is 1.45.

In the case of `N=C(N)NCCCC[C@@H]1NC(=O)CCSSC[C@@H](C(N)=O)NC(=O)[C@@H]2CCCN2C(=O)[C@H](Cc2c[nH]c3ccccc23)NC(=O)[C@H](CC(=O)O)NC(=O)CNC1=O` [Eptifibatide], the bioluminescence is 1.89.

For the compound `N[C@H](C(=O)O)[C@H](O)c1ccc(O)c(O)c1` [Droxidopa], the bioluminescence amounted to 1.08.

As for `Nc1nc(NC2CC2)c2ncn([C@H]3C=C[C@@H](CO)C3)c2n1` [Abacavir], the bioluminescence was 1.2.

`CC(=O)N[C@@H](CS)C(=O)O` [Acetylcysteine]: the bioluminescence came out at 1.23.

For the compound `CN(C)CCCN1c2ccccc2CCc2ccccc21.Cl` [Imipramine hydrochloride], the bioluminescence was 0.921.

As to `CCc1c(C)[nH]c2c1C(=O)C(CN1CCOCC1)CC2.Cl` (stereo not drawn) [Molindone hydrochloride], the bioluminescence turned out to be 0.607.
